This passage reports Potency results from PubChem BioAssay (NCATS).

Records with an inconclusive call do not appear. A call without a number means that no potency is given here. Activity calls are given as the source filed them. Calls come from the whole dose curve; as a rule, active = well fitted inhibition curve with a large enough effect; inconclusive = small, poorly fitted or top-dose-only effect; inactive = flat fitted curve, though single readings scatter.

For assay [1], the target named is Luciferin 4-monooxygenase (Photinus pyralis) (UniProt P08659). The experiment in a line: Biochemical firefly luciferase enzyme assay for NPC (AID 624030). Note: nearly all actives have a fitted effect of over 70% in size. To be noted: purified P. pyralis luciferase, luminescence, 5 min; series mostly up to 58.6 µM. Summed up:
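Purified P. pyralis luciferase at 10 nM in 50 mM Tris Acetate (final), luminescence read within 5 minutes of enzyme addition to compounds. Activity normalised to PTC124 versus DMSO; concentration-response curves classed by r2, magnitude and activity.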

Assay [2] addresses Voltage-gated inwardly rectifying potassium channel KCNH2 (Homo sapiens) (UniProt Q12809). The assay can be described thus: qHTS Assay for Small Molecule Inhibitors of the Human hERG Channel Activity (AID 588834).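 Note: lower thallium flux fluorescence means stronger hERG block; nearly all actives have a fitted effect of over 50% in size.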 Particulars: U2OS BacMam hERG, FluxOR thallium flux fluorescence; series mostly up to 46.1 µM. An outline of the steps: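 Blockade is seen as reduced FluxOR thallium-flux fluorescence in U2OS cells expressing hERG from a BacMam construct, in Opti-MEM with 2% FCS. Concentration-response data fitted to the Hill equation for AC50.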
(Quantitative high-throughput screening tests each substance at several concentrations.)
Potency is the fitted concentration of half-maximal effect.

Sequence of Luciferin 4-monooxygenase (Photinus pyralis) (P08659 whole entry, looked up): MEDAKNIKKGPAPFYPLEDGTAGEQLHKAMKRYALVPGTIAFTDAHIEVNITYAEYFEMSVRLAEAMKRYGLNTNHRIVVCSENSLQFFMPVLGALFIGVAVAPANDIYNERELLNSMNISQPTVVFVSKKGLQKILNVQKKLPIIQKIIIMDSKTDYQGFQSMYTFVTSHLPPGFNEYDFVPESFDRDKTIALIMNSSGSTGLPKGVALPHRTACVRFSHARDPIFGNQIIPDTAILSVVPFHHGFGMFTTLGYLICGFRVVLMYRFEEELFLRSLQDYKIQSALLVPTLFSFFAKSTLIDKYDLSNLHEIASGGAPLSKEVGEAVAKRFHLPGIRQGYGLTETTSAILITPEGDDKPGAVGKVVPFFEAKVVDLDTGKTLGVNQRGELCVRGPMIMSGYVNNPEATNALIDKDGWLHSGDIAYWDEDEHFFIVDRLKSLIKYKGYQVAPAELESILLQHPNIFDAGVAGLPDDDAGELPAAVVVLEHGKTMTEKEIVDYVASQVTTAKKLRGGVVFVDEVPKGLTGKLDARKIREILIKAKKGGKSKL
Sequence of Voltage-gated inwardly rectifying potassium channel KCNH2 (Homo sapiens) (Q12809 whole entry, looked up): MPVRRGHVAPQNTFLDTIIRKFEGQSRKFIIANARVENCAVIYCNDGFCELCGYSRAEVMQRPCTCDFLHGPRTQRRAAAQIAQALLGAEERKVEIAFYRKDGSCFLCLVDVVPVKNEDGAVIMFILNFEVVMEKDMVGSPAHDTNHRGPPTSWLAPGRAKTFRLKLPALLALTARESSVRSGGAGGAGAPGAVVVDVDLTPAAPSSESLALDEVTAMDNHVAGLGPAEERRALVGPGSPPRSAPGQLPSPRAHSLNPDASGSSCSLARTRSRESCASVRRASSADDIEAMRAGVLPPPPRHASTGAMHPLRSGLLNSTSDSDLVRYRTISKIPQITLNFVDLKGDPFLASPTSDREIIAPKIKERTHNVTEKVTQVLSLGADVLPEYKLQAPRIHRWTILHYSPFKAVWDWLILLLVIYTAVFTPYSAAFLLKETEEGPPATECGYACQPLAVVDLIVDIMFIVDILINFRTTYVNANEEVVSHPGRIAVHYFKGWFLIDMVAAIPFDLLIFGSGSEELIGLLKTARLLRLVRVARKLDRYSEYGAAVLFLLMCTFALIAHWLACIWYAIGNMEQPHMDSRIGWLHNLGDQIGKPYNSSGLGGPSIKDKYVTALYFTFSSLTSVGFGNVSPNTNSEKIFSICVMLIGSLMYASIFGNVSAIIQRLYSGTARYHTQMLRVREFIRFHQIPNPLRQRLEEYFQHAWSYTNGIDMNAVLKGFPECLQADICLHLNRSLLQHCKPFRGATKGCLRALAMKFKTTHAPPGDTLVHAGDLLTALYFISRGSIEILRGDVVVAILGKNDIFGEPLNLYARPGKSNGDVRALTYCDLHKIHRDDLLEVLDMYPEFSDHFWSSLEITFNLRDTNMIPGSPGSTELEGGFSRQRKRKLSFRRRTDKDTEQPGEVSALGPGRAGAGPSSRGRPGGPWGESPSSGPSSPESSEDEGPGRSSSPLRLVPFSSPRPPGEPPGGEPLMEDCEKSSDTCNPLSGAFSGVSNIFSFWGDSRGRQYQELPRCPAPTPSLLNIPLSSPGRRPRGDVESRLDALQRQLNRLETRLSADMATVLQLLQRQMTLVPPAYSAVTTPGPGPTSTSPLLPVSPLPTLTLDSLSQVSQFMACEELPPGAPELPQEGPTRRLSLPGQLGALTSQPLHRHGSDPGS

`CCCN1CCC[C@@H]2Cc3[nH]ncc3C[C@H]21`: the Potency result in assay [1] was “inactive”.
`CC(C)(C)NCC(O)c1cc(Cl)c(N)c(Cl)c1` (stereo not given): the Potency result in assay [2] and in assay [1] was “inactive” throughout.
Consider `CC(C)(N)Cc1ccc(Cl)cc1`, for which the Potency entry in assay [2] and in assay [1] was “inactive” throughout.
On to `CC1NCCOC1c1ccccc1` (stereo not given), for which the Potency entry in assay [2] and in assay [1] was “inactive” throughout.
As to `O=C(O)c1ccc2[nH]cc(CCCCN3CC=C(c4ccccc4)CC3)c2c1`, the Potency result in assay [2] and in assay [1] was “inactive” each time.
In the case of `Cc1cccc(C)c1NC(=O)CN1CCCC1=O`, in assay [1], the Potency result is “inactive”.
`C#CCOC(C(=O)OCCN(C)C)(c1ccccc1)c1ccccc1`: the Potency entry in assay [2] and in assay [1] was “inactive” throughout.
As to `Cc1ccc(S(=O)(=O)N[C@@H](CCCCN)C(=O)CCl)cc1`, the Potency result in assay [2] and in assay [1] was “inactive” each time.
As for `CCC(COC(=O)c1cc(OC)c(OC)c(OC)c1)(c1ccccc1)N(C)C` (stereo not given), the Potency result in assay [1] is “inactive”.
Consider `CCC1(C2=NCCN2)Cc2ccccc2O1` (stereo not given), for which the Potency result in assay [2] and in assay [1] was “inactive” throughout.
On to `COc1ccc(C(=O)c2c(C)n(CCN3CCOCC3)c3ccccc23)cc1`, for which the Potency entry in assay [2] and in assay [1] was “inactive” throughout.
Consider `CN1CCN(C2=Nc3cc(Cl)ccc3Nc3ccccc32)CC1`, for which the Potency entry in assay [1] was “inactive”.
With `CC(=O)Nc1cc([As](=O)(O)O)ccc1O`, the Potency result in assay [2] and in assay [1] was “inactive” throughout.
For the compound `CC(=O)Oc1ccccc1C(=O)Nc1ncc([N+](=O)[O-])s1`, the Potency in assay [1] was 0.721 µM (active).
On to `NCC1(CC(=O)O)CCCCC1`, for which the Potency result in assay [2] and in assay [1] was “inactive” throughout.
As for `Fc1ccc(C(OCCN2CCN(CCCc3ccccc3)CC2)c2ccc(F)cc2)cc1`, the Potency result in assay [1] is “inactive”.
Turning to `CCN(CC)CCOC(=O)C(O)(c1ccccc1)c1ccccc1`, the Potency in assay [2] is 15.8 µM (active). For the same compound, the Potency entry in assay [1] was “inactive”.
Consider `C=C1CC[C@@]2(O)[C@H]3Cc4ccc(O)c5c4[C@@]2(CCN3CC2CC2)[C@H]1O5`, for which the Potency entry in assay [2] and in assay [1] was “inactive” each time.
